# In PubChem BioAssay (NCI):
# Values joined by “and” are separate entries in the source; they are usually repeats but may differ in a detail not shown here. Equal values may be shown once. The panel holds about 83,000 compounds, 20% with a hit somewhere; the sample as a whole holds those more often.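 Method: cells in 96-well plates; compound added at one concentration; 48 h incubation; percent growth measured; values under 10 scored active.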 Active and inactive are the calls of the source.
# Tested on: OVCAR-3 ovarian
# Experiment: NCI-60 one-dose screen, 48 h (100 = growth as untreated, 0 = no growth, -100 = all killed)
# Conditions: 10 µM
# Description: Growth inhibition of the OVCAR-3 human tumor cell line is measured as a screen for anti-cancer activity. Cells are grown in 96 well plates and exposed to the test compound for 48 hours. Compounds are tested at a single concentration, which is 10^-5 M for most compounds. The reported endpoint is percent growth (GI% or GIPRCNT), where numbers from 0 - 100% represent growth inhibition, and numbers from -100% - 0 represent cell death. For example, a value of 40 represents 60% growth inhibition. A value of 0 means no net growth occurred over the course of the experiment. A value of -40 indicates 40% of cells at the beginning of the experiment died by the end of the experiment. A value of -100 means all cells are dead at the end of the experiment.
# NCI-60 Human Tumor Cell Lines Screen was performed using the standard one-dose NCI protocol, which is described in more detail at https://dtp.cancer.gov/discovery_development/nci-60/default.htm.
# Compounds with GIPRCNT values below 10 were considered active. Activity score was based on GIPRCNT using the following formula: […]
# Score is 0 for GIPRCNT values of 100 or above, 50 for GIPRCNT values of 0, and 100 for GIPRCNT values of -100.
row,Compound,growth
1,Cc1cc([N+](=O)[O-])c2ccccc2[n+]1[O-],-32.2% (active) and -41% (active)
2,Oc1c(I)cc(I)cc1I,124% (inactive)
3,CC(Cc1ccc2c(c1)OCO2)NN (stereo not given),112% (inactive)
4,Oc1c(Cl)cc(Cl)c2ccccc12.[Cu+2],79.7% (inactive)
5,O=S(=O)(F)c1ccc(Cl)cc1,108% (inactive)
6,CC/C(=C/c1ccc(OC)cc1OC)[N+](=O)[O-],58.7% (inactive)
7,CC(=O)Nc1c2sscc-2n(C)c1=O,-100% (active)
8,O=C(CBr)Nc1ccc(Cl)cc1,68.9% (inactive)
9,CS(=N)(=O)CCC(N)C(=O)O (stereo not given),115% (inactive)
10,C/C1=C\[C@H](C)C[C@H](C)OC(=O)C[C@H](c2ccc(O)cc2)NC(=O)[C@@H](Cc2c(Br)[nH]c3ccccc23)N(C)C(=O)[C@H](C)NC(=O)[C@@H](C)C1,-44.9% (active)
11,CC/C(=C/c1ccc(OC)cc1)[N+](=O)[O-],-54.6% (active)
12,O=[N+]([O-])c1cc[n+]([O-])c2ccccc12,4.56% (active)
13,COc1ccc2c(ccc3oc([N+](=O)[O-])cc32)c1,-13.9% (active)
14,NNc1ccccc1,97.7% (inactive)
15,CC(C)(C)OOC(=O)/C=C\C(=O)OOC(C)(C)C,113% (inactive)
16,CC1CCC2(OC1)OC1C(O)C3C4CCC5CC(OC6OC(CO)C(OC7OC(CO)C(O)C(OC8OCC(O)C(O)C8O)C7OC7OC(CO)C(O)C(OC8OC(CO)C(O)C(O)C8O)C7O)C(O)C6O)C(O)CC5(C)C4CCC3(C)C1C2C (stereo not given),-83.1% (active)
17,CC[C@@]1(O)C[C@H](OC2CC(N(C)C)C(O)C(C)O2)c2c(cc3c(c2O)C(=O)c2c(O)ccc(O)c2C3=O)[C@H]1C(=O)OC (stereo not given in full),-41.6% (active)
18,COc1ccc(/C=C\[N+](=O)[O-])cc1OC,55.6% (inactive) and 37% (inactive)
19,CC(C)C1(NC(=O)C2CC3c4cccc5[nH]cc(c45)CC3N(C)C2)OC2(O)C3CCCN3C(=O)C(Cc3ccccc3)N2C1=O (stereo not given),116% (inactive)
20,O=C(O)c1cc(Cc2ccc(O)c(C(=O)O)c2)ccc1O (tested in a mixture with another compound),70.4% (inactive)

row,Compound,growth
1,O=C1C=Cc2ccccc2C1=O,96.9% (inactive)
2,C[CH2][Hg][S]c1ccccc1C(=O)O,-100% (active)
3,COC(=O)C1C(O)C(C)C(O)C(C)/C=C\C=C(C)C(=O)Nc2c(C)c(OC(C)=O)c3c(c2O)C(=O)C(C)=C2OCOC(=C23)C(C)=CC(C)(O)C(O)C(C)C1O (stereo not given),105% (inactive)
4,COc1ccccc1[As]=[As]c1ccccc1OC (stereo not given),-93.3% (active)
5,COc1cc([N+](=O)[O-])c2ncccc2c1[N+](=O)[O-],58.1% (inactive)
6,CCCCCCCC[N+]12CN3CN(CN(C3)C1)C2,97.9% (inactive)
7,CC(C)c1cc([N+](=O)[O-])cc([N+](=O)[O-])c1O,105% (inactive)
8,COC12C(COC(N)=O)C3=C(C(=O)C(C)=C(N)C3=O)N1CC1C2N1C (stereo not given),79.2% (inactive)
9,CN(C)CC1(N)C(=O)NC(=O)NC1=O,113% (inactive)
10,COS(=O)(=O)c1ccccc1,110% (inactive)
11,O=[N+]([O-])/C=C\c1ccc2c(c1)OCO2,85.7% (inactive)
12,COc1cc(/C=C(/C)[N+](=O)[O-])ccc1O,-76.2% (active) and -89.3% (active)
13,ClCc1ccc2ccccc2n1,99% (inactive)
14,CCOP(=O)(OCC)/C(C#N)=C/c1ccc(Br)cc1,112% (inactive)
15,NC(=O)c1cc([N+](=O)[O-])c(Cl)c([N+](=O)[O-])c1,-41.1% (active)
16,NC(Cc1ccccc1)c1ccccc1 (stereo not given),112% (inactive) and 118% (inactive)
17,CC(=O)[O][Hg][c]1c(C)c(C)cc(C)c1C,-93.6% (active)
18,Oc1ccccc1-c1ccccc1,103% (inactive) and 116% (inactive)
19,COc1cc2c(c(OC)c1OC)-c1ccc(O)c(=O)cc1[C@@H](NC(C)=O)CC2,3.49% (active)
20,NC(=O)c1cc([N+](=O)[O-])c(Cl)c([N+](=O)[O-])c1Cl,-97.4% (active)
